# PMC7862700, “An all-to-all approach to the identification of sequence-specific readers for epigenetic DNA modifications on cytosine”
# Key:
# Assay in all cases: DAPPL (digital affinity profiling via proximity ligation, sequencing); 10 mM Tris-HCl pH 7.5, 50 mM NaCl, 1 mM DTT, 4% glycerol, room temperature, 30 min; GST-TFs on glutathione beads, 16-mer random dsDNA library, 0.1% formaldehyde crosslink after washing; high values mean tight binding
# FLI1 = molecular target: T1, FLI1 (Homo sapiens, UniProt Q01543 1-452); conditions: protein: recombinant; tags: N-terminal GST; dsDNA, one strand shown
# T1 sequence: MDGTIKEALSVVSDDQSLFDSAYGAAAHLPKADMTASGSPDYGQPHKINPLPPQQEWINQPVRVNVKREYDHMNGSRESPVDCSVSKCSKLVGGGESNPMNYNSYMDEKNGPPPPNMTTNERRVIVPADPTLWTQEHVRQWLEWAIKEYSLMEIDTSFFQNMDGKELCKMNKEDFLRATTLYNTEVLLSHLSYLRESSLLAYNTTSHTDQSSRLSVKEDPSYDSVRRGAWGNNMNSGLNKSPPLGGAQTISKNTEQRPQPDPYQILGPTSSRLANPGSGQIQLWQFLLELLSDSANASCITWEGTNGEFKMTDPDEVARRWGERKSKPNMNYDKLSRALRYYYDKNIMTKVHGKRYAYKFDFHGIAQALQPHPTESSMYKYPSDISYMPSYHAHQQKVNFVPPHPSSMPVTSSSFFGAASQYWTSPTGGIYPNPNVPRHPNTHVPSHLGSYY
# Procedure, shortened: (§1)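 Beads coated with glutathione captured GST-fused human transcription factors that had been expressed in yeast, and the factors were then given DNA barcodes and pooled with a tag-only sample. The pools were incubated with 200 nmole of a random double-stranded 16-mer DNA library in Tris/NaCl/DTT/glycerol buffer for 30 min at room temperature, washed, crosslinked with 0.1% formaldehyde and proximity-ligated with BsaI/T4 ligase at 37 °C for 1 h. PCR amplification and Illumina NextSeq500 sequencing came last. Binding signal is each hexamer's read frequency for a factor divided by its frequency for the tag-only sample.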
# ELK1 = molecular target: T2, ELK1 (Homo sapiens, UniProt P19419 1-428); conditions: protein: recombinant; tags: N-terminal GST; dsDNA, one strand shown
# T2 sequence: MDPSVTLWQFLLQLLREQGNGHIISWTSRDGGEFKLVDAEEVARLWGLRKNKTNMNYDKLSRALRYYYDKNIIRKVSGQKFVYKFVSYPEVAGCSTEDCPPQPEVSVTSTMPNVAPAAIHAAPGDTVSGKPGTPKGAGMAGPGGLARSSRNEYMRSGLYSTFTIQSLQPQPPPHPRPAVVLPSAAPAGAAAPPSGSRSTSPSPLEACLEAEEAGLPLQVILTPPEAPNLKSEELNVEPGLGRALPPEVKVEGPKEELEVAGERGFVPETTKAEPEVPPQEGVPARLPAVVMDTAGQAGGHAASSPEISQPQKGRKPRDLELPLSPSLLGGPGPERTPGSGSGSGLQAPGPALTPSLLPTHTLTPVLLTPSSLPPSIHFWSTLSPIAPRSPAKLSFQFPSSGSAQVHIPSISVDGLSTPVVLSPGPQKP
# Procedure, shortened: as §1
# GABPA = molecular target: T3, GABPA (Homo sapiens, UniProt Q06546 1-454); conditions: protein: recombinant; tags: N-terminal GST; dsDNA, one strand shown
# T3 sequence: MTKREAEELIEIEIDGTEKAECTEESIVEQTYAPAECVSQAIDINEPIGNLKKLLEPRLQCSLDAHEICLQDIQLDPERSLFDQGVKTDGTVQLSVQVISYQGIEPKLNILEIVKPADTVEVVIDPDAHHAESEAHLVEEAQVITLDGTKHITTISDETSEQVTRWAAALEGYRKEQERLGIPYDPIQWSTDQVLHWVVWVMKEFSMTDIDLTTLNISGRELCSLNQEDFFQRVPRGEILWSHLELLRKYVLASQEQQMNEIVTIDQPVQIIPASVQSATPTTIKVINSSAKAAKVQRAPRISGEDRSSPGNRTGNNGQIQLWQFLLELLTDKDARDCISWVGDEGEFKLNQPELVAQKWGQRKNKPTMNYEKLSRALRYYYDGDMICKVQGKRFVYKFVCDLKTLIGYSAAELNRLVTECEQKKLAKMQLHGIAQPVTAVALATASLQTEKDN
# Procedure, shortened: as §1
# ERG = molecular target: T4, ERG (Homo sapiens, UniProt P11308 1-479); conditions: protein: recombinant; tags: N-terminal GST; dsDNA, one strand shown
# T4 sequence: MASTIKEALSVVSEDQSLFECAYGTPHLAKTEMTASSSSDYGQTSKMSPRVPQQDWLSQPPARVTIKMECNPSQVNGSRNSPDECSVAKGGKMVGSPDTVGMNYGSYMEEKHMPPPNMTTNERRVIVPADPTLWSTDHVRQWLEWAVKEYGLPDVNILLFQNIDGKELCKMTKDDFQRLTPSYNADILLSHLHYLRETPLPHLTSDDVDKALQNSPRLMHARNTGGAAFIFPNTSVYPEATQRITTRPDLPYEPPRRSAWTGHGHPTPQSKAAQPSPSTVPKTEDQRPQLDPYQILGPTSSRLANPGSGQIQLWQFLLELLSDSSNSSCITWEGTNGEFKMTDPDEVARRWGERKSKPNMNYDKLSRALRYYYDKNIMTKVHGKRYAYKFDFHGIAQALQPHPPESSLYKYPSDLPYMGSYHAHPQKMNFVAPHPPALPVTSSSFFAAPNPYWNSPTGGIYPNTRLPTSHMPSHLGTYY
# Procedure, shortened: as §1
# ELF1 = ELF1 (Homo sapiens, UniProt P32519 1-619); conditions: protein: recombinant; tags: N-terminal GST; dsDNA, one strand shown
# Procedure, shortened: as §1
# EHF = molecular target: T5, EHF (Homo sapiens, UniProt Q9NZC4 1-300); conditions: protein: recombinant; tags: N-terminal GST; dsDNA, one strand shown
# T5 sequence: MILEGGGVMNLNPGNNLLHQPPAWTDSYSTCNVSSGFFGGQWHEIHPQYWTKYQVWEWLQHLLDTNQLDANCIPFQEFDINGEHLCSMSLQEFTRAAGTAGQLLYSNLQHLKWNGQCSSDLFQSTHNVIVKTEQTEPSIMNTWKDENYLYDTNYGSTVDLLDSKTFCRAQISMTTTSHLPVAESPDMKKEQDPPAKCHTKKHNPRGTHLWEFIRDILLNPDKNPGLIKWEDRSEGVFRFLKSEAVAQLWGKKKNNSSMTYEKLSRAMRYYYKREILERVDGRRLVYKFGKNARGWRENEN
# Procedure, shortened: as §1
# SPI1 = SPI1 (Homo sapiens, UniProt P17947 1-270); conditions: protein: recombinant; tags: N-terminal GST; dsDNA, one strand shown
# Procedure, shortened: as §1
# SPIB = SPIB (Homo sapiens, UniProt Q01892 1-262); conditions: protein: recombinant; tags: N-terminal GST; dsDNA, one strand shown
# Procedure, shortened: as §1
# ELK3 = molecular target: T6, ELK3 (Homo sapiens, UniProt P41970 1-407); conditions: protein: recombinant; tags: N-terminal GST; dsDNA, one strand shown
# T6 sequence: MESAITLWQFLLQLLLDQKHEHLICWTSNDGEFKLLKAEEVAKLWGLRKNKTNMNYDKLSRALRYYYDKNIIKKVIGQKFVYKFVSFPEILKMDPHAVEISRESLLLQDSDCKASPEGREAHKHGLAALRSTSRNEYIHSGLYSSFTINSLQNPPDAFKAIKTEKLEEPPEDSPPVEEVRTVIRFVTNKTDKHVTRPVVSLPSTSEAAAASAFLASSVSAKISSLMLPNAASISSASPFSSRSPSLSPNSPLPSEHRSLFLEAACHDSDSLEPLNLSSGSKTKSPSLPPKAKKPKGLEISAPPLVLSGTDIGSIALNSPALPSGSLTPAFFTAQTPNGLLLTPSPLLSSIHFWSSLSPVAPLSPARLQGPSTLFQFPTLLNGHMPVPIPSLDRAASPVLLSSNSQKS
# Procedure, shortened: as §1
# FEV = molecular target: T7, FEV (Homo sapiens, UniProt Q99581 1-238); conditions: protein: recombinant; tags: N-terminal GST; dsDNA, one strand shown
# T7 sequence: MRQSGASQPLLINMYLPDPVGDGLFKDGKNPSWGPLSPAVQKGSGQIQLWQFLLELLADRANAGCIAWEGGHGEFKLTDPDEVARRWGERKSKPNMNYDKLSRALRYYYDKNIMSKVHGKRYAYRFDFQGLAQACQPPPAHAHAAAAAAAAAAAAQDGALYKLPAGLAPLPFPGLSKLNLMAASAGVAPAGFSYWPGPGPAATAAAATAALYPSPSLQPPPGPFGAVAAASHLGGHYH
# Procedure, shortened: as §1
# ETV5 = ETV5 (Homo sapiens, UniProt P41161 1-510); conditions: protein: recombinant; tags: N-terminal GST; dsDNA, one strand shown
# Procedure, shortened: as §1
# HSF1 = HSF1 (Homo sapiens, UniProt Q00613 1-529); conditions: protein: recombinant; tags: N-terminal GST; chain copies: 3; dsDNA, one strand shown
# Procedure, shortened: as §1
# SPIC = molecular target: T8, SPIC (Homo sapiens, UniProt Q8N5J4 1-248); conditions: protein: recombinant; tags: N-terminal GST; dsDNA, one strand shown
# T8 sequence: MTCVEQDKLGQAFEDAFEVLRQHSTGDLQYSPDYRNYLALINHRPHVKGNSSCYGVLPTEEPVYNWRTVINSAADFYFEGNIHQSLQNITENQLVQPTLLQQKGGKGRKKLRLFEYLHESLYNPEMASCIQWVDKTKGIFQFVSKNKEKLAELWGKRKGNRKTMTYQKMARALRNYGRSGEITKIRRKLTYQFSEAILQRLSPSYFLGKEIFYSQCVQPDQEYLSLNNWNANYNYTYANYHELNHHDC
# Procedure, shortened: as §1
# ELF4 = ELF4 (Homo sapiens, UniProt Q99607 1-663); conditions: protein: recombinant; tags: N-terminal GST; dsDNA, one strand shown
# Procedure, shortened: as §1
# ELK4 = molecular target: T9, ELK4 (Homo sapiens, UniProt P28324-2 1-405); conditions: protein: recombinant; tags: N-terminal GST; dsDNA, one strand shown
# T9 sequence: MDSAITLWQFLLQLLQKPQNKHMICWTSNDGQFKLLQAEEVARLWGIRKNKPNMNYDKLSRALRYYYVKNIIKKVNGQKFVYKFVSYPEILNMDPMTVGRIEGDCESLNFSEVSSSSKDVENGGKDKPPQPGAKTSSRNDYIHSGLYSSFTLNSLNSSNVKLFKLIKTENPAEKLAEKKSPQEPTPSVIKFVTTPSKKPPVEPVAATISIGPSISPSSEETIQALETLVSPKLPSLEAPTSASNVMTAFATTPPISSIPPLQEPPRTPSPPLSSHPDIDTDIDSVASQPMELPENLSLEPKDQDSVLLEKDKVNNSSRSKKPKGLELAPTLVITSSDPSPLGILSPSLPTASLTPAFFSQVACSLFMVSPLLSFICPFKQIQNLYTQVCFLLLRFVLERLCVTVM
# Procedure, shortened: as §1
# ETV2 = molecular target: T10, ETV2 (Homo sapiens, UniProt O00321 1-342); conditions: protein: recombinant; tags: N-terminal GST; dsDNA, one strand shown
# T10 sequence: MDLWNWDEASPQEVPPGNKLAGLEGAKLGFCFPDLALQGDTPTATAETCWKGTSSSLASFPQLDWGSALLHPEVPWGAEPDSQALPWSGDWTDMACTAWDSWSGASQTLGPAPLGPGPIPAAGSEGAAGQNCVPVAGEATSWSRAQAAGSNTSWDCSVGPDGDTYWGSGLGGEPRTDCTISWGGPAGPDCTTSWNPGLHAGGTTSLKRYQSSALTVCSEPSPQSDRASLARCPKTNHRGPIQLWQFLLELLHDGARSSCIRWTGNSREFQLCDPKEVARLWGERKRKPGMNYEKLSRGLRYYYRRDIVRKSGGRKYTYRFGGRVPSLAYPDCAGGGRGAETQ
# Procedure, shortened: as §1
# ELF3 = molecular target: T11, ELF3 (Homo sapiens, UniProt P78545 1-371); conditions: protein: recombinant; tags: N-terminal GST; dsDNA, one strand shown
# T11 sequence: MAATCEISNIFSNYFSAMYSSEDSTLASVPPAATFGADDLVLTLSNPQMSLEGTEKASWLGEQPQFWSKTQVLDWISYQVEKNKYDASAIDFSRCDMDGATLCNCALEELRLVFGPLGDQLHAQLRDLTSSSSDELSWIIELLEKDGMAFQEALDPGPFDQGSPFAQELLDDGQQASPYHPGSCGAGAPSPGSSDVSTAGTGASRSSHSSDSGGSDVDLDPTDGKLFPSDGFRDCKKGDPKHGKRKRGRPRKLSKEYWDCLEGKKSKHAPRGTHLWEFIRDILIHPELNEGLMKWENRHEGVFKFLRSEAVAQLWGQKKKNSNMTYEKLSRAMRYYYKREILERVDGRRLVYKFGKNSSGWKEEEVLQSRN
# Procedure, shortened: as §1
# CRX = CRX (Homo sapiens, UniProt O43186 1-299); conditions: protein: recombinant; tags: N-terminal GST; dsDNA, one strand shown
# Procedure, shortened: as §1
# ETV1 = ETV1 (Homo sapiens, UniProt P50549 1-477); conditions: protein: recombinant; tags: N-terminal GST; dsDNA, one strand shown
# Procedure, shortened: as §1
# Chain of HSF1 (Q00613 whole entry): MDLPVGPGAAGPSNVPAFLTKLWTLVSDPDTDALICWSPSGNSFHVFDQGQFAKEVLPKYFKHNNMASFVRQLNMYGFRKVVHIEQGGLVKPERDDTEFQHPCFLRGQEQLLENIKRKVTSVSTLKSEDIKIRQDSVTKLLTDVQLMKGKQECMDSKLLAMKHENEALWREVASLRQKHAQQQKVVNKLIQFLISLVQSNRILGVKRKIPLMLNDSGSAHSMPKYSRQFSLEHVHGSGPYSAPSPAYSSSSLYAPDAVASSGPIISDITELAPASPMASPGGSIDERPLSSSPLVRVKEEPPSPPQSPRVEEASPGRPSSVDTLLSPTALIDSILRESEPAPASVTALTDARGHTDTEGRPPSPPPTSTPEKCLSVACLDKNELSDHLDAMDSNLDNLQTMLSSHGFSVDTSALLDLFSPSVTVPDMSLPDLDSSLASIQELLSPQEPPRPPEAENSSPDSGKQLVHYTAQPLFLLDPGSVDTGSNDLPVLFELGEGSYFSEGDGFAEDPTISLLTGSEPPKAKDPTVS
# Chain of ELF4 (Q99607 whole entry): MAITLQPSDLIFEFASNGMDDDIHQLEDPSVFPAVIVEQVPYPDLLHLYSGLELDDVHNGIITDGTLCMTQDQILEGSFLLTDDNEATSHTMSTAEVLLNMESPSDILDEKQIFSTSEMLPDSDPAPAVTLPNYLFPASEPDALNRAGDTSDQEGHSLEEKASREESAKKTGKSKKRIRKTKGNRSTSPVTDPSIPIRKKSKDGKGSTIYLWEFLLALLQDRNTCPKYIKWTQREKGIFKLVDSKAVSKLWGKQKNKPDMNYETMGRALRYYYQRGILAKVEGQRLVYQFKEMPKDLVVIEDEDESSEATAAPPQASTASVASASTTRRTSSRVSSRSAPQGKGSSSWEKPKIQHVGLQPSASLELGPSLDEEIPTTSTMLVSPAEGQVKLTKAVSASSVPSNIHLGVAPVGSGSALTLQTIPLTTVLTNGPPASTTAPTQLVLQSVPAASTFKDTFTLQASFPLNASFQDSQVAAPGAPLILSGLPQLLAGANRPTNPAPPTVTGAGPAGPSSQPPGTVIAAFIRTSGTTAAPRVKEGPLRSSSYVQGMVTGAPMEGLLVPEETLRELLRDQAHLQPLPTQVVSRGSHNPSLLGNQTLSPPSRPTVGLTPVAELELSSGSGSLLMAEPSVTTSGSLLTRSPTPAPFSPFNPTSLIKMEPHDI
# Chain of SPIB (Q01892 whole entry): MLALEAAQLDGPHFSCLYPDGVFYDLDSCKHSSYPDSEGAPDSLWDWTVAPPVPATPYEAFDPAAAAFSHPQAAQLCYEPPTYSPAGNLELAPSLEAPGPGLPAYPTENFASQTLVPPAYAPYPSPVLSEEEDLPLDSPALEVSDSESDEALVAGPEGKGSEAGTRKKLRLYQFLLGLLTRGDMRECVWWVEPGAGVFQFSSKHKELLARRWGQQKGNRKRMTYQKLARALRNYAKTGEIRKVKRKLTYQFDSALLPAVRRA
# Chain of ELF1 (P32519 whole entry): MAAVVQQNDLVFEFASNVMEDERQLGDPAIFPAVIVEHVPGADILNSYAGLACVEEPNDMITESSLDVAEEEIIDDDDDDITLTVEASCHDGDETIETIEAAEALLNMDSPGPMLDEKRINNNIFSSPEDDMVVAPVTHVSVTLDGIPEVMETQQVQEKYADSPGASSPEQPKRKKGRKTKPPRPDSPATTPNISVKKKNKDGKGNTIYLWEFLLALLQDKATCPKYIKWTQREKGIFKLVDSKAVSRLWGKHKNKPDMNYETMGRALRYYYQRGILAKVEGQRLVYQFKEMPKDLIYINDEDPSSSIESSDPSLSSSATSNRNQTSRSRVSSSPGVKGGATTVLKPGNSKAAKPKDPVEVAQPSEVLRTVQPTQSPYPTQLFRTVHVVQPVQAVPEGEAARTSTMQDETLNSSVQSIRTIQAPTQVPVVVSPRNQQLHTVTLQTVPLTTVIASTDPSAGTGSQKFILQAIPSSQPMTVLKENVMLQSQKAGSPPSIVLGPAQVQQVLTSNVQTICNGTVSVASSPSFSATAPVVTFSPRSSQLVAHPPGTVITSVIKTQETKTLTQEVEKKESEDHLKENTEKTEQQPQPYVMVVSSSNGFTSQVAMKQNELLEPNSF
# Chain of ETV5 (P41161 whole entry): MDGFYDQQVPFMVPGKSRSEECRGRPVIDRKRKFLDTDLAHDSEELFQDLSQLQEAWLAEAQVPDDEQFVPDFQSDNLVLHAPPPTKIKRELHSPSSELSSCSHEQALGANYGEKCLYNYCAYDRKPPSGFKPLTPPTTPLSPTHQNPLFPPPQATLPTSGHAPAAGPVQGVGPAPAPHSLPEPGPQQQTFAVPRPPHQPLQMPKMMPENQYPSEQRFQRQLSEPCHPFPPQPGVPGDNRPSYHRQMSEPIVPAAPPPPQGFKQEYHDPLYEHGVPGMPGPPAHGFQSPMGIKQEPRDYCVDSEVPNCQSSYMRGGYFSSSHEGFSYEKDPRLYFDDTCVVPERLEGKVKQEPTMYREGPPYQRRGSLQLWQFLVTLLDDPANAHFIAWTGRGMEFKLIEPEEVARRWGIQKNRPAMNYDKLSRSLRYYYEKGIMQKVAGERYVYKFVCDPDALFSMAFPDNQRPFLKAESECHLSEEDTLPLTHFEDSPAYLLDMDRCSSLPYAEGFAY
# Chain of ETV1 (P50549 whole entry): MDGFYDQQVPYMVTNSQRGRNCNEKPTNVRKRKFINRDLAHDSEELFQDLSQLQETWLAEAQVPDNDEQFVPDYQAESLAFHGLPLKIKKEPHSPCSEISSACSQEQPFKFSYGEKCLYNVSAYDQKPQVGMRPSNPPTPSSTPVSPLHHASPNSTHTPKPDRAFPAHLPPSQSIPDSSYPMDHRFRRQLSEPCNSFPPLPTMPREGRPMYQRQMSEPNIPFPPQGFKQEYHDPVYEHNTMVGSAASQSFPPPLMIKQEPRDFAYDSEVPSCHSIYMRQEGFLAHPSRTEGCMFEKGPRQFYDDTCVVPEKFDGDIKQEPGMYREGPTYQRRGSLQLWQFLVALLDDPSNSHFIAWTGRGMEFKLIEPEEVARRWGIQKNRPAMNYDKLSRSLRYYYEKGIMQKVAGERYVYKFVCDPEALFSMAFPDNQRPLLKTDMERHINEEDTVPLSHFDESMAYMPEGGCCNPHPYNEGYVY
# Chain of CRX (O43186 whole entry): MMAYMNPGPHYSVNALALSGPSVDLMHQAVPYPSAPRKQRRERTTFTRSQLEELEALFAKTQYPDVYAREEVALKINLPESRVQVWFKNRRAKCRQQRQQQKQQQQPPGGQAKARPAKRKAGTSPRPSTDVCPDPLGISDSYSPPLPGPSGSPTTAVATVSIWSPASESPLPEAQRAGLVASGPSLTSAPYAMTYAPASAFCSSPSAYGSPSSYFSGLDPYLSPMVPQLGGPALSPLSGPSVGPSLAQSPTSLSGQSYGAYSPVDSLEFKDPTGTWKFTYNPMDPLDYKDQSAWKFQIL
sequence,measurement,setting,value
GGATTT,binding signal,FLI1,"1.33 fold enrichment (6-mer frequency, TF over GST control)"
same,binding signal,ELK1,"1.25 fold enrichment (6-mer frequency, TF over GST control)"
same,binding signal,GABPA,"1.26 fold enrichment (6-mer frequency, TF over GST control)"
same,binding signal,ERG,"1.34 fold enrichment (6-mer frequency, TF over GST control)"
same,binding signal,ELF1,"1.23 fold enrichment (6-mer frequency, TF over GST control)"
same,binding signal,EHF,"1.24 fold enrichment (6-mer frequency, TF over GST control)"
same,binding signal,SPI1,"1.22 fold enrichment (6-mer frequency, TF over GST control)"
same,binding signal,SPIB,"1.29 fold enrichment (6-mer frequency, TF over GST control)"
same,binding signal,ELK3,"1.48 fold enrichment (6-mer frequency, TF over GST control)"
same,binding signal,FEV,"2.01 fold enrichment (6-mer frequency, TF over GST control)"
same,binding signal,ETV5,"1.33 fold enrichment (6-mer frequency, TF over GST control)"
same,binding signal,HSF1,"1.62 fold enrichment (6-mer frequency, TF over GST control)"
same,binding signal,SPIC,"1.16 fold enrichment (6-mer frequency, TF over GST control)"
same,binding signal,ELF4,"1.26 fold enrichment (6-mer frequency, TF over GST control)"
same,binding signal,ELK4,"1.25 fold enrichment (6-mer frequency, TF over GST control)"
same,binding signal,ETV2,"1.27 fold enrichment (6-mer frequency, TF over GST control)"
same,binding signal,ELF3,"1.15 fold enrichment (6-mer frequency, TF over GST control)"
same,binding signal,CRX,"2.47 fold enrichment (6-mer frequency, TF over GST control)"
same,binding signal,ETV1,"1.22 fold enrichment (6-mer frequency, TF over GST control)"
